Test results taken from PubChem BioAssay AID2284364 (EPA ToxCast).
Values joined by “and” are separate entries in the source; they are usually repeats but may differ in a detail not shown here. Identical values can stand only once. Active and inactive are the calls of the source. How the source made its calls: active means hit-call score of the fitted dose curve at least 0.9, where 1 is the maximum; inactive means score below 0.9.

target: Peroxisome proliferator-activated receptor gamma (Homo sapiens) (UniProt P37231); experiment: ERF_US_NR_hPPARG: Eurofins (ERF) Nuclear Receptor (NR) Cell Based Protein-Protein Interaction LeadHunter Assay for human Peroxisome Proliferator-activated Receptor-gamma (PPARg) Agonism
Sequence (P37231 whole entry, looked up): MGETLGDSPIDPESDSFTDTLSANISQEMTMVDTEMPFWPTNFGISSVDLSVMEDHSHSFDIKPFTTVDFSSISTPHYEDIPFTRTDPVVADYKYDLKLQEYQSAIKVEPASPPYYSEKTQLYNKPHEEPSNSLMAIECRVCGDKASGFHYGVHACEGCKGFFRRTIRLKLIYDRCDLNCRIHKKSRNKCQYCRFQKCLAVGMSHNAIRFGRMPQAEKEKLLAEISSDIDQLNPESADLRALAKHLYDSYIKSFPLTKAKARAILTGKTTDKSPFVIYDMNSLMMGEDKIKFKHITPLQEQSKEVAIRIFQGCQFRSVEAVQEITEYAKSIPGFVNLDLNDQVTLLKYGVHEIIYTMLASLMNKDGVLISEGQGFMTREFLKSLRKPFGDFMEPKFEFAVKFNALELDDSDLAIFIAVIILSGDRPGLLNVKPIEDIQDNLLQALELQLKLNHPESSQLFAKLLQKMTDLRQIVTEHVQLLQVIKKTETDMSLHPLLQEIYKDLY
Experimental: ERF_US_NR_hPPARG is a cell-based, single-readout assay that uses extracted gene-proteins in a cell-line assay. Measurements were taken 5 hours after chemical dosing in a 384-well plate. See PPARgamma Human NHR Cell Based Agonist Protein-Protein Interaction Assay, DiscoverX.ERF_US_NR_hPPARG is an assay component calculated from the ERF_US_NR_hPPARG assay. It is designed to measure […] using a type of binding reporter as detected by scintillation counting with radiometry technology.Data from the assay component ERF_US_NR_hPPARG was analyzed at the assay endpoint, ERF_US_NR_hPPARG, in the positive analysis fitting direction relative to DMSO as the negative control and baseline of activity. Using a type of binding reporter, gain-of-signal activity can be used to understand changes in binding as they relate to gene PPARG. To generalize the intended target to other relatable targets, this assay endpoint is annotated to the nuclear receptor intended target family, where the subfamily is non-steroidal.
Cells were seeded in a total volume of 20 uL into white walled, 384-well microplates and incubated at 37C overnight prior to testing.Briefly, intermediate dilution of sample stocks was performed to generate 5X sample in assay buffer. 5 uL of 5X sample was added to cells and incubated at 37C for 300 minutes. Final assay vehicle concentration was 1%. The results are expressed as a percent efficacy of the control ligand.

Row | SMILES | outcome | AC50
1 | O=C(O)CCC(F)(F)C(F)(F)C(F)(F)F | inactive | 
2 | NC(=O)c1nc(-c2cccc(-c3cc(F)ccc3OCC(F)(F)C(F)(F)F)c2)n[nH]1 | inactive | 
3 | O=C(CC(=O)C(F)(F)C(F)(F)C(F)(F)F)c1cccs1 |  | 21.7 µM (active) and 23.7 µM (active)
